Compounds without any hit were thinned out: in the full panel of roughly 83,000, 20% have a hit.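 96-well plates, one dose, 48 hours. Percent growth reported; active if below 10.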 A number with no mark means an inactive call. Activity calls are given as the source filed them.

Test systems include HCT-15 colon; SNB-75 CNS; SNB-19 CNS; U251 CNS; PC-3 prostate; SK-MEL-5 melanoma; UACC-62 melanoma; LOX IMVI melanoma; SK-MEL-28 melanoma; SK-MEL-2 melanoma; EKVX NSCLC; SN12C renal; UO-31 renal; TK-10 renal; ACHN renal; CAKI-1 renal; A498 renal; MOLT-4 leukemia; HT29 colon; CCRF-CEM leukemia.
What all share (assay): NCI-60 one-dose screen, 48 h (100 = growth as untreated, 0 = no growth, -100 = all killed)
Conditions in all cases: 10 µM unless noted

As for `COc1cc(/C=C/C(=O)c2c(C)oc3nc[nH]c(=O)c23)ccc1O`, the growth in the test on HCT-15 colon was 98.1%; with SNB-75 CNS, 84.4%; with SNB-19 CNS it was 97.3%; in the test with U251 CNS, 103%; in the test with PC-3 prostate, 103%; with SK-MEL-5 melanoma, 101%. Besides, the growth in the test with UACC-62 melanoma is 96.5%; in the test on LOX IMVI melanoma, 97.7%; in the test with SK-MEL-28 melanoma, 101%; in the test with SK-MEL-2 melanoma it was 109%; with EKVX NSCLC, 97.9%; in the test with SN12C renal it was 97.2%. In addition, the growth in the test with UO-31 renal is 84.3%; in the test on TK-10 renal, 135%; in the test on ACHN renal it was 101%; in the test on CAKI-1 renal, 87.1%; with A498 renal, 94.8%; in the test with MOLT-4 leukemia, 104%.

Turning to `Cc1ccc2[nH]c(=O)cc(-n3nncc3COc3ccc(C=O)cc3)c2c1`, the growth in the test on HT29 colon is 105%; in the test with SNB-75 CNS, 91.2%; in the test with SNB-19 CNS it was 102%; with U251 CNS, 102%; in the test on PC-3 prostate, 97.8%; with SK-MEL-5 melanoma, 101%. The growth in the test on UACC-62 melanoma is 93.7%; with LOX IMVI melanoma it was 99.6%; in the test with SK-MEL-28 melanoma, 113%; with SK-MEL-2 melanoma, 101%; with EKVX NSCLC, 103%; with SN12C renal, 106%. For the same compound, the growth in the test with UO-31 renal was 62.9%; in the test with TK-10 renal, 109%; with ACHN renal, 98.9%; in the test on CAKI-1 renal it was 87.8%; in the test on A498 renal, 117%; with CCRF-CEM leukemia, 97.9%. The growth in the test on MOLT-4 leukemia is 108%.

Consider `N#Cc1c(Nc2ccccc2)nn2cc(-c3nc4ccccc4s3)c(N)nc12`, for which the growth in the test with HCT-15 colon was 71%; in the test on SNB-75 CNS, 55.9%; in the test on SNB-19 CNS it was 76.5%; in the test on U251 CNS, 84.2%; in the test on PC-3 prostate it was 73.4%; with SK-MEL-5 melanoma, 67.6%. The growth with UACC-62 melanoma is 66.8%; with LOX IMVI melanoma it was 67.9%; with SK-MEL-28 melanoma, 68.7%; in the test on SK-MEL-2 melanoma, 97.5%; in the test on EKVX NSCLC, 71.9%; in the test with SN12C renal, 89.6%. Further, the growth with TK-10 renal was 107%; with ACHN renal, 59%; in the test on CAKI-1 renal, 82.6%; with CCRF-CEM leukemia, 79.2%; in the test with MOLT-4 leukemia, 93.7%.

Turning to `CCN1C(=O)N(CC)C2NC(SC)=NC21` (stereo not drawn), the growth was 103% in the test on HCT-15 colon; 86% in the test with SNB-75 CNS; 97.8% with SNB-19 CNS; 101% with U251 CNS; 99.5% in the test on PC-3 prostate; 104% in the test with SK-MEL-5 melanoma. Also, the growth is 96.2% in the test with UACC-62 melanoma; 93.1% in the test with LOX IMVI melanoma; 97.8% in the test on SK-MEL-28 melanoma; 111% with SK-MEL-2 melanoma; 97.6% with EKVX NSCLC; 95.9% with SN12C renal. The growth is 89.7% with UO-31 renal; 115% in the test with TK-10 renal; 99.8% with ACHN renal; 87.9% in the test on CAKI-1 renal; 90.2% in the test with A498 renal; 102% with MOLT-4 leukemia.

For `O=S(=O)(NCCCNc1nccc(-c2c(-c3cccc(O)c3)nc3occn23)n1)c1ccc(Br)cc1`, the growth in the test with HCT-15 colon is 102%; in the test on SNB-75 CNS, 97.4%; with SNB-19 CNS, 118%; in the test on PC-3 prostate, 91.1%; in the test with SK-MEL-5 melanoma it was 47.1%; in the test with UACC-62 melanoma, 8.87% (active). Also, the growth was 46.8% in the test with LOX IMVI melanoma; 35.5% with SK-MEL-28 melanoma; 54.3% with SK-MEL-2 melanoma; 105% in the test on EKVX NSCLC; 80.3% in the test on SN12C renal; 90.8% in the test with UO-31 renal. The growth was 135% in the test on TK-10 renal; 84.9% in the test on ACHN renal; 75.6% in the test on CAKI-1 renal; 87.9% in the test on CCRF-CEM leukemia; 72.9% with MOLT-4 leukemia.

As to `Cc1ccccc1CNc1ccc(N2CCOCC2)cc1`, the growth with HCT-15 colon is 101%; with SNB-75 CNS, 92.7%; in the test on SNB-19 CNS, 101%; with U251 CNS, 100%; in the test with PC-3 prostate, 99.6%; in the test on SK-MEL-5 melanoma it was 99.5%. In addition, the growth with UACC-62 melanoma was 94.8%; with LOX IMVI melanoma it was 102%; with SK-MEL-28 melanoma, 99.8%; in the test on SK-MEL-2 melanoma, 102%; with EKVX NSCLC, 104%; with SN12C renal, 96.3%. Besides, the growth in the test on UO-31 renal was 107%; with TK-10 renal, 95.3%; in the test with ACHN renal, 108%; with CAKI-1 renal, 99.1%; in the test with CCRF-CEM leukemia, 112%; in the test with MOLT-4 leukemia, 101%.

With `CCOC(=O)c1ccc(Nc2ccnc(SCC(=O)c3ccc(C#N)cc3)n2)cc1`, the growth in the test with HCT-15 colon is 75.8%; with SNB-75 CNS, 102%; in the test on SNB-19 CNS, 89.9%; with U251 CNS it was 84.8%; in the test on PC-3 prostate, 39.6%; in the test on SK-MEL-5 melanoma it was 37.5%. Also, the growth with UACC-62 melanoma was 39.3%; in the test on LOX IMVI melanoma, 80.3%; in the test on SK-MEL-28 melanoma, 80.8%; with SK-MEL-2 melanoma, 71.1%; in the test on EKVX NSCLC, 73.4%; in the test on SN12C renal, 73.8%. Also, the growth is 48% in the test on UO-31 renal; 90.4% with TK-10 renal; 80% with ACHN renal; 57.1% in the test with CAKI-1 renal; 50.2% in the test on A498 renal; 17.5% in the test with CCRF-CEM leukemia. Besides, the growth with MOLT-4 leukemia is 16.3%.

For the compound `COc1cc2nc(-c3ccc(C(F)(F)F)cc3)cc(OCCCN3CCC(O)CC3)c2cc1OC`, the growth was 9.78% (active) in the test with HCT-15 colon; -7.26% (active) in the test with SNB-75 CNS; 62% in the test on SNB-19 CNS; 46.3% in the test on U251 CNS; 40.6% with PC-3 prostate; -56.3% (active) with SK-MEL-5 melanoma. The growth in the test on UACC-62 melanoma was -31.3% (active); in the test with LOX IMVI melanoma it was -74.4% (active); in the test on SK-MEL-28 melanoma, 62.7%; with SK-MEL-2 melanoma it was 47.6%; in the test with EKVX NSCLC it was 59.8%; in the test with SN12C renal, 37.4%. Moreover, the growth was 24.2% with UO-31 renal; 85.7% with TK-10 renal; 31.2% in the test on ACHN renal; -6.95% (active) with CAKI-1 renal; 34.2% with CCRF-CEM leukemia; 35.3% in the test with MOLT-4 leukemia.

As for `Cc1nc2sc(C(=O)Nc3ccccc3)c(N)c2cc1C(=O)c1ccc(C(F)(F)F)cc1`, the growth with HCT-15 colon was 103%; in the test with SNB-75 CNS, 17.4%; with SNB-19 CNS it was 96.3%; with U251 CNS, 102%; in the test on PC-3 prostate, 102%; in the test with SK-MEL-5 melanoma, 98.1%. Besides, the growth was 95.3% in the test with UACC-62 melanoma; 96.9% in the test with LOX IMVI melanoma; 99.7% with SK-MEL-28 melanoma; 101% with SK-MEL-2 melanoma; 79.3% with EKVX NSCLC; 99.6% with SN12C renal. Moreover, the growth with UO-31 renal is 90.7%; in the test with TK-10 renal, 104%; with ACHN renal, 80%; in the test on CAKI-1 renal it was 83.6%; in the test with A498 renal it was 5.8% (active); in the test with CCRF-CEM leukemia, 102%. In the test on MOLT-4 leukemia, the growth is 108%.

The values are drawn from PubChem BioAssay (NCI).
